# Measurements taken from PubChem BioAssay AID652042 (Broad Institute, 2013).
# The campaign covered roughly 1,100 compounds. About 350 (32%) were called active. How the calls were made is not given here. Not all results are given here. Measured potencies and affinities stand elsewhere.
# Test: CEM21 lymphoblast cell cytotoxicity, dose response, cytotoxicity control for viral fusion inhibitor project, CellTiter-Glo luminescence, cherry-picked (AID 652042)
# Settings: CEM21 cells viability, CellTiter-Glo ATP luminescence, 24 h; series mostly up to 35 µM; activity change, negative = cytotoxicity: at the top concentration
row,SMILES,"activity change, negative = cytotoxicity"
1,CCc1ccc([C@H]2[C@@H]3C(=O)C[C@@H]4C(=O)N(Cc5ccccc5)C(=O)[C@@H]4[C@@H]3CN2S(=O)(=O)c2ccc(C)cc2)cc1,-8.07% (inactive)
2,CC(=O)c1c(O)cc2c3c1OC(C)(C)C1CCC(C)(CC31)O2 (stereo unspecified),-10.6% (inactive)
3,Cc1nc2ccccc2n1CC(=O)NCc1ccccc1,-8.14% (inactive)
4,CCS(=O)(=O)N1Cc2ccccc2CC1C(=O)NC(C)C12CC3CC(CC(C3)C1)C2 (stereo unspecified),-11.2% (inactive)
5,CCOC(=O)[C@@H]1[C@H]2COc3ccc(Br)cc3[C@@H]2N2C(=O)N(c3ccc(F)cc3)C(=O)[C@@]12C,-19.4% (inactive)
6,CCOC(=O)[C@@H]1[C@H]2COc3cc(OC)ccc3[C@H]2N2C(=O)N(c3cccc(F)c3)C(=O)[C@@]12C,-1.64% (inactive)
7,O=C(C[C@@H]1C[C@H]2c3cc(NC(=O)Nc4ccccc4)ccc3O[C@H]2[C@H](CO)O1)NCc1cccnc1,-0.189% (inactive)
8,Cc1ccc(S(=O)(=O)N2CCN(S(=O)(=O)c3ccc(C)cc3)C2c2ccccc2)cc1,-6.37% (inactive)
9,c1ccc(CSc2nnc([C@@H]3CCCN3)o2)cc1,-2.9% (inactive)
10,O=C(C1CCCCC1)N1CCCC(c2nc3c(nnn3Cc3ccccc3)c(=O)[nH]2)C1 (stereo unspecified),-0.473% (inactive)
11,CCN(C[C@H]1N[C@@](C)(C(=O)OC)[C@H]2C(=O)N(Cc3ccccc3)C(=O)[C@@H]12)S(=O)(=O)c1ccc(C)cc1,-0.762% (inactive)
12,CCN(C[C@H]1N[C@@](CC)(C(=O)OC)[C@H]2C(=O)N(Cc3ccccc3)C(=O)[C@@H]12)S(=O)(=O)c1ccc(C)cc1,-12.5% (inactive)
13,O=C(c1ccc(Cl)cc1)N1CCCCC(Sc2nnc(-c3ccc4c(c3)OCO4)o2)C1=O (stereo unspecified),-2.73% (inactive)
14,Cc1cc(C)c(S(=O)(=O)N2CCN=C2c2ccccc2)cc1C,-9.27% (inactive)
15,c1ccc2c(N3CCCCC3)ncnc2c1,-7.9% (inactive)
16,CC(C)[C@H](CN(N=O)[C@@H](Cc1ccccc1)CN(C)N=O)N(CCc1ccccc1)N=O,-21.7% (inactive)
17,Cc1ccccc1-n1c(=O)c2ccccc2n2cnnc12,2.85% (inactive)
18,COc1ccc(NC(=O)C(=O)NCC2CCCN2S(=O)(=O)c2cccs2)cc1 (stereo unspecified),-23.2% (inactive)
19,COc1ccc(C(=O)NCCc2ccc(Cl)cc2)cc1S(=O)(=O)N1CCCCC1C (stereo unspecified),-24% (inactive)
20,O=C(CN(c1cc(C(F)(F)F)ccc1Cl)S(=O)(=O)c1ccccc1)NCc1cccnc1,-6.14% (inactive)
21,CC(C)(C)N1C(=O)[C@H]2[C@@H](c3ccc(Br)cc3)N3C(=O)N(c4ccccc4)C(=O)[C@@]3(C)[C@H]2C1=O,-1.59% (inactive)
22,COc1ccc(Nc2ncc(C(=O)N3CCN(c4ccc(F)cc4)CC3)c3ccccc23)cc1,-15.8% (inactive)

row,SMILES,"activity change, negative = cytotoxicity"
1,CO[C@H]1CN(C)C(=O)c2cc(NC(=O)c3ccc(F)cc3)ccc2OC[C@H](C)N(C(=O)CN(C)C)C[C@@H]1C,-4.43% (inactive)
2,COc1ccccc1OCC(=O)c1[nH]c(C)c(C(C)=O)c1C,-10.2% (inactive)
3,Cc1cccc2cc3c(N)c(C#N)sc3nc12,-1.38% (inactive)
4,O=C1CCCc2c1[nH]c1ccc(Cl)cc21,6.7% [at 16 µM] (inactive)
5,O=C(NNS(=O)(=O)c1ccc(F)cc1F)C1Cc2c(ccc3ccccc23)O1 (stereo unspecified),-1.4% (inactive)
6,COc1ccc(S(=O)(=O)Nc2ccc3c(c2)CC(=O)N([C@@H](C)CO)C[C@H](C)[C@H](CN(C)S(=O)(=O)c2ccc(C)cc2)O3)cc1,-4.93% (inactive)
7,Cc1ccc(S(=O)(=O)N(C)C[C@H]2Oc3cc(-c4cccc(F)c4)ccc3S(=O)(=O)N([C@H](C)CO)C[C@H]2C)cc1,-24.6% (inactive)
8,C[C@@H]1CN([C@@H](C)CO)S(=O)(=O)c2ccc(-c3ccccc3)cc2O[C@H]1CN(C)S(C)(=O)=O,-14.9% (inactive)
9,C[C@@H]1CN([C@H](C)CO)C(=O)c2cc(NC(=O)Nc3ccccc3)ccc2O[C@@H]1CN(C)S(=O)(=O)c1ccccc1,-5% (inactive)
10,COc1ccc([C@@H]2[C@@H]3C(=O)N(C(C)(C)C)C(=O)[C@@H]3[C@]3(CC(C)C)C(=O)N(c4cccc(Br)c4)C(=O)N23)cc1,1.72% (inactive)
11,COc1ccc(Cn2nnnc2C(c2cc3cccc(C)c3[nH]c2=O)N2CCOCC2)cc1 (stereo unspecified),-2.74% (inactive)
12,COc1ccc(C(C(=O)NC2CCCC2)N(C(=O)c2ccoc2C)c2ccc(C)cc2)cc1 (stereo unspecified),-24% (inactive)
13,O=C(NCc1ccco1)c1ccc(Cn2c(=O)c3ccccc3n(Cc3cccc(F)c3)c2=O)cc1,3.08% (inactive)
14,CCC(=O)N(C)C(c1ccccc1Cl)c1nnnn1-c1c(C)cccc1C (stereo unspecified),-15.6% (inactive)
15,O=C(Nc1ccc(CN2CCS(=O)(=O)CC2)cc1)c1ccc(C(F)(F)F)cc1,-21.8% (inactive)
16,CCCCCCOc1ccc(OC(=O)c2ccncc2)cc1,-12.3% (inactive)
17,C[C@@H]1CNC(=O)c2c(C(=O)N(C)Cc3ccccc3)ncn21,-18.7% (inactive)
18,O=C1[C@H]2[C@@H](C3CC3)N3C(=O)CN(CC4CC4)C(=O)[C@@]3(Cc3ccccc3)[C@H]2C(=O)N1c1ccccc1,0.041% (inactive)
19,CC1(C(=O)N/N=C/c2cc3c(cc2Br)OCO3)CC1(Br)Br (stereo unspecified),-5.08% (inactive)
20,COc1cc(/C=N/NS(=O)(=O)c2ccc(C)cc2)ccc1OCc1ccc(C(=O)O)cc1,4.25% (inactive)
21,Cc1ccsc1/C=N/Nc1cccc(C(=O)O)c1,-7.18% (inactive)
22,CC1(C(=O)N/N=C/c2ccc3c(c2)OCO3)CC1(Br)Br (stereo unspecified),1.88% (inactive)

row,SMILES,"activity change, negative = cytotoxicity"
1,CCCn1c(=S)[nH]c2cc(C(=O)N3CCCC(C(=O)OCC)C3)ccc2c1=O (stereo unspecified),-16.8% (inactive)
2,Cc1cc(C(=O)CN2C(=O)c3ccccc3S2(=O)=O)c(C)n1CC1CCCO1 (stereo unspecified),7.48% (inactive)
3,O=C(NC1=NCCS1)C1COc2ccccc2O1 (stereo unspecified),-11.6% (inactive)
4,O=C(Nc1ccc(S(=O)(=O)N2CCCC2)cc1)c1ccc(CN2CCOCC2)cc1,-13.1% (inactive)
5,COC(=O)c1ccc(NC(=O)c2ccc(CN3CCOCC3)cc2)cc1,-6.47% (inactive)
6,O=S(=O)(c1ccc(Cl)cc1)N1CCCN(c2nc3ccc(Cl)cc3s2)CC1,-15.6% (inactive)
7,O=C(CC1C(=O)NCCN1Cc1cccc(F)c1)NC1CCCCC1 (stereo unspecified),0.283% (inactive)
8,CC(C)(C)c1ccc(OCCC(=O)Nc2cccc(S(=O)(=O)N3CCOCC3)c2)cc1,-11.4% (inactive)
9,COc1ccc(NC(=O)Nc2ccc3c(c2)N(C)C(=O)CS3)cc1Cl,-20.2% (inactive)
10,CCOc1ccccc1N(C(=O)CNC(=O)c1ccco1)C(C(=O)NC1CCCC1)c1cccnc1 (stereo unspecified),-6.89% (inactive)
11,CCOc1ccc(S(=O)(=O)NCc2ccncc2)cc1,-16.8% (inactive)
12,O=C(C[C@@H]1C[C@H]2c3cc(NC(=O)C4CCOCC4)ccc3O[C@H]2[C@H](CO)O1)NCc1ccccc1F,-1.23% (inactive)
13,CC(C)NC(=O)Nc1ccc2c(c1)C(=O)N([C@@H](C)CO)C[C@@H](C)[C@@H](CN(C)C(=O)CCC(F)(F)F)OCCCC[C@@H](C)O2,-0.148% (inactive)
14,CO[C@H]1CN(C)C(=O)c2cc(NC(C)=O)ccc2OC[C@@H](C)N(Cc2nccs2)C[C@H]1C,-4.5% (inactive)
15,CC(NC(=O)CN(C)CC(=O)Nc1ccc(Cl)c(C(F)(F)F)c1)c1ccccc1 (stereo unspecified),-20.4% (inactive)
16,COc1ccccc1NC(=O)N[C@@H]1C=C[C@H](CC(=O)NCc2ccc(Cl)c(Cl)c2)O[C@@H]1CO,-8.5% (inactive)
17,Cc1cccc(N2C(=O)N3[C@H](c4ccc(Br)cc4)[C@@H]4C(=O)N(C(C)(C)C)C(=O)[C@@H]4[C@]3(C)C2=O)c1,-2.6% (inactive)
18,COc1cc2c(c(OC)c1OC)[C@@]1(c3ccccc3)CCCC[C@H]1[C@@H]2NC(=O)C(F)(F)F,-4.67% (inactive)
19,Cc1ccccc1OCCCCn1cnc2ccccc21,-3.25% [at 16 µM] (inactive)
20,CC[C@]1(C(=O)OC)[C@H]2C(=O)N(Cc3ccccc3)C(=O)[C@H]2[C@H]2CN=C(SCc3ccccc3)N21,-11.6% (inactive)
21,Cc1ccc(CSCCNC(=O)c2ccc(Cl)c(S(=O)(=O)N3CCOCC3)c2)cc1,-18.7% (inactive)
22,COc1ccc(OC)c(-c2cc(C(=O)Nc3c(C)nn(Cc4ccc(Cl)cc4)c3C)no2)c1,-11.3% (inactive)

row,SMILES,"activity change, negative = cytotoxicity"
1,COc1ccc([C@@H]2[C@@H]3C(=O)N(C(C)(C)C)C(=O)[C@@H]3[C@]3(CC(C)C)C(=O)N(c4ccc(C(F)(F)F)cc4)C(=O)N23)cc1,0.418% (inactive)
2,CC1(C(=O)NCc2ccc3c(c2)OCO3)CCN1Cc1csc2ccccc12 (stereo unspecified),-10.1% (inactive)
3,O=C(c1ccc(Cl)s1)N1CCN(c2nc3ccccc3s2)CC1,-12.8% (inactive)
4,CC1CCc2c(sc3ncnc(N4CCOCC4)c23)C1 (stereo unspecified),-0.353% (inactive)
5,CCN1C(=O)[C@H]2[C@@H](c3ccc(C)cc3)N3C(=O)N(c4ccc(C(F)(F)F)cc4)C(=O)[C@@]3(CC(C)C)[C@H]2C1=O,-11.3% (inactive)
6,CCOc1c(C)cnc2c1c(=O)n(Cc1ccc(Cl)cc1)c(=O)n2C,-4.47% (inactive)
7,Cc1ccc2cc(C#N)c(NCCNC(=O)C3CC3)nc2c1C,-7.75% (inactive)
8,COc1ccc(S(=O)(=O)Nc2ccc3c(c2)CC(=O)N([C@@H](C)CO)C[C@H](C)[C@H](CN(C)S(=O)(=O)c2cccs2)O3)cc1,0.186% (inactive)
9,COc1ccc(CCC(C)NCc2cc(OC)cc(OC)c2)cc1 (stereo unspecified),-6.55% (inactive)
10,CCCc1cc(C(=O)NCc2ccc(OC)cc2)no1,-1.74% (inactive)
11,Cc1ccc(OCCN2CCN(c3ncnc4sc(C)c(C)c34)CC2)cc1,-27.5% (inactive)
12,COc1cc(C(=O)N2CCN(c3ncnc4sc(C)c(C)c34)CC2)cc(OC)c1OC,-21.1% (inactive)
13,CN(C)C(=O)C[C@H]1C[C@@H]2c3cc(NC(=O)NC4CCCCC4)ccc3O[C@@H]2[C@H](CO)O1,4.2% (inactive)
14,CCN(C[C@H]1N[C@@](C)(C(=O)OC)[C@H]2C(=O)N(Cc3ccccc3)C(=O)[C@@H]12)C(=O)c1ccc(C(C)(C)C)cc1,-7.41% (inactive)
15,O=C(Nc1ccc(Oc2ccccc2)cc1)c1csc([C@H]2C[C@H](O)[C@@H](CO)O2)n1,-16.4% (inactive)
16,c1csc(CNc2ncnc3sccc23)c1,-7.21% (inactive)
17,CCN(CC(=O)Nc1cc(Cl)ccc1C)C(=O)c1ccc(=O)n(Cc2ccccc2)n1,0.209% (inactive)
18,O=C(NCC(=O)N1CCN(c2ncccn2)CC1)c1ccccc1OC(F)F,-0.419% (inactive)
19,O=C(Nc1ccc(N2CCN(C(=O)c3ccccc3)CC2)c(Cl)c1)c1cccnc1,-16.1% (inactive)
20,O=C(CCCn1c(=S)[nH]c2cc3c(cc2c1=O)OCO3)N1CCN(c2ccc(Cl)cc2)CC1,-10.7% (inactive)
